# Measurements published in PubChem BioAssay AID2685 (National Center for Advancing Translational Sciences (NCATS), 2010).
# The whole screen tested about 320,000 compounds, of which about 2,100 (0.66%) were called active. Not shown: some 53% with an inconclusive outcome. Calls come from the whole dose curve; as a rule, active = well fitted inhibition curve with a large enough effect in the signal ratio, with a control signal flat (not every such curve was filed as active); inconclusive = small, poorly fitted or top-dose-only effect, or effect the other way, or a change in a side signal; inactive = flat fitted curve, though single readings scatter; the % refers to the signal ratio. The full list was thinned out, with actives kept by preference. Where a SMILES comes first, the peptide text is derived from it. [ ]: non-standard residue; d: D form. The star is where a group is joined. ξ: configuration not given here. ξF = NC(Cc1ccccc1)C(=O)O; Cbz = O=C(OCc1ccccc1)*
# Assay: qHTS Assay for Lipid Storage Modulators in Drosophila S3 Cells;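 for cell number change: cells counted by Cell Tracker Red CMTPX staining in the red channel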; for lipid storage change, negative = inhibition: % is set by controls: 0 for no effect and ±100 for the full control effect
# Conditions: BODIPY lipid droplet fluorescence, 18-24 h, cells fed with added oleic acid; cell number change: measured here: cell count max response; series mostly up to 46.1 µM; lipid storage change, negative = inhibition: at the top concentration
# Summary of the method: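 Drosophila S3 cells got compounds at several concentrations plus oleic acid (400 uM solution). Laser-scanning cytometry with 488 nm excitation read lipid droplets at 500-530 nm and cells at 575-640 nm. Percent activity was relative to 20 uM Triacsin C.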
# Potency is the fitted concentration of half-maximal effect.
SMILES,"lipid storage change, negative = inhibition",cell number change [%],Potency,outcome
CC(=O)c1cccc(NC(=O)CSc2nnc(-c3ccncc3)o2)c1,,13.1,,inactive
COC(=O)c1sc2ncccc2c1OCc1ccccc1Cl,,-10.8,,inactive
Cc1ccc(S(=O)(=O)N2CCN(CC(=O)Nc3ccccc3C(=O)NC3CC3)CC2)cc1,,-13.8,,inactive
O=S(=O)(Nc1ccc(-n2cnnn2)cc1)c1ccc(Cl)cc1,0.143% (inactive),-6.89,,
O=[N+]([O-])c1ccc(-c2ccc(/C=N/Nc3nc(NCc4ccccc4)nc(N4CCOCC4)n3)o2)cc1,,14.1,18.4 µM (active),
COc1ccc(/C=C/c2c([N+](=O)[O-])c(=O)n(C)c(=O)n2C)cc1,1.15% (inactive),-2.6,,
COCCNC(=O)C12CC3CC(CC(Cl)(C3)C1)C2,-8.46% (inactive),18,,
CN(C(=O)c1ccc(NC(=O)c2ccco2)cc1)c1ccccc1,,5.45,8.2 µM (active),
Cc1cc(C)cc(C(=O)Nc2ccc(NC(=O)c3cccs3)cc2)c1,-11% (inactive),17.7,,
O=C1C2CCCN2C(c2cccs2)N1c1ccc(F)cc1 (stereo not given),0.267% (inactive),-1.44,,
Cc1cccc(NC(=O)CNC(=O)COc2ccc(C(=O)c3ccc(F)cc3)cc2)c1C,26.3% (inactive),8.34,,
O=C(CSc1nc2ccccc2c(=O)[nH]1)Nc1ccc(S(=O)(=O)N2CCCC2)cc1,27.6% (inactive),-0.593,,
Cn1ccs/c1=N\S(=O)(=O)c1ccc(C(C)(C)C)cc1,,-15.3,16.4 µM (active),
Cc1cc(O)c(C(C)C)cc1NC1=NS(=O)(=O)c2ccccc21,-22.4% (inactive),-1.35,,
COc1ccc(NC(=O)COC(=O)c2c3c(nc4ccccc24)CCCC3)cc1,,-10.5,,inactive
Cc1c(C(=O)N2CCCC2)sc(NC(=O)c2ccco2)c1C#N,-12.4% (inactive),-19.3,,
O=C(NNc1nc2c(F)cc(F)cc2s1)c1ccccc1,21.3% [at 9.22 µM] (inactive),6.06,,
CC1CCN(C(=O)c2[nH]cnc2C(=O)N[C@@H](CCCCNC(=O)OC(C)(C)C)C(=O)OC(C)(C)C)CC1,-1.71% (inactive),-11.2,,
CCc1ccc(NC(=O)C(=S)NC2CCCCC2)cc1,0.149% (inactive),1.88,,
COCCn1ccc2c(OCC(=O)NCc3ccccc3)cccc2c1=O,-25.1% (inactive),-6.52,,
CN(C)CCCNc1oc(-c2cccc(Cl)c2)nc1C#N,,5.97,23.1 µM (active),
COc1cc(C(=O)Nc2ccc(C)cn2)ccc1OCC(=O)N1CCOCC1,,5.26,20.6 µM (active),
COc1ccc(OC)c(N(CC(=O)NCCSC2CCCCC2)S(=O)(=O)c2ccccc2)c1,,-18.5,14.6 µM (active),
Cc1nn(CC(=O)Nc2ccc(Cl)c(S(=O)(=O)N(C)C)c2)c(C)c1[N+](=O)[O-],,-5.49,0.58 µM (active),

SMILES,"lipid storage change, negative = inhibition",cell number change [%],Potency,outcome
Cc1cc(Br)ccc1SCC(=O)N1CCN(S(=O)(=O)c2ccccc2)CC1,,10.8,,inactive
O=C(COC(=O)c1ccccc1)NC1CCCC1,-8.07% (inactive),-13.7,,
COc1ccccc1C(=O)Nc1cccc(N(C)S(C)(=O)=O)c1,8.7% (inactive),-2.55,,
CC1(C)N=C(/C=N/O)CN1O,,1.43,6.51 µM (active),
CN1CCN(CCCNC(=S)Nc2ccc(F)c(Cl)c2)CC1,,,,inactive
O=c1[nH]c(N2CCCCCC2)nc2ncn(Cc3ccccc3)c12,-2.2% (inactive),7.21,,
COc1ccc(C(=O)CSc2nnc(C3CC3)n2N)cc1,-0.56% (inactive),-1.83,,
COc1cc(OC)cc(C(=O)NC(C)CNc2ccc(Cl)cc2[N+](=O)[O-])c1 (stereo not given),,-19.1,16.4 µM (active),
CCCCCNC(=O)c1ccc2c(=O)n(CC3CCCO3)c(=S)[nH]c2c1 (stereo not given),3.35% (inactive),12.5,,
O=C(CN1CCCCCC1)Nc1cccc(NC(=O)CN2CCCCCC2)c1,-3.29% (inactive),-11.3,,
COc1ccc(OC)c(CCNC(=O)Cn2cccc2C(=O)c2ccccc2C)c1,3.63% (inactive),3.16,,
Cc1ccc(CNC(=O)/C=C/C(=O)O)cc1,-3.52% (inactive),15,,
CN(C)CCCCOc1ccccc1-c1ccccc1,-7.9% (inactive),-4.23,,
COC(=O)c1ccc(Cc2ccc(C(=O)OC)o2)o1,9.86% (inactive),11,,
O=C(COC(=O)C1COc2ccccc2O1)Nc1cccc(Cl)c1 (stereo not given),3.3% (inactive),-13.4,,
CCN(CC)c1ccc(/C=C(/C#N)c2nc3ccccc3[nH]2)c(OC(C)C)c1,,,3.66 µM (active),
CCC(C)Sc1ccc(-c2nc3ccc(C)cn3c2NC2CCCCC2)cc1 (stereo not given),15.5% (inactive),-1.01,,
N#Cc1nc(Cc2ccccc2)oc1NCc1ccccc1,-3.57% (inactive),-21,,
CCC(=O)c1ccc(OCC(=O)NNC(=O)c2cc(C)oc2C)cc1,-5.26% [at 0.0737 µM] (inactive),-5.72,,
Cc1cc(=O)[nH]c(SCC(N)=O)c1C#N,,-10.4,23.1 µM (active),
CC(=O)C(=Nc1ccccc1Cl)NNc1ccc(Cl)cc1,,-39.5,23.1 µM (active),
Cc1c(N=Cc2ccco2)c(=O)n(-c2ccccc2)n1C,-7.2% (inactive),8.07,,
COc1ccc(CCNC(=O)C(=O)NCC2OCCN2S(=O)(=O)c2cccs2)cc1 (stereo not given),15.5% (inactive),0.232,,
Cc1c(C(=O)O)sc2nc(CSc3ncc(C(F)(F)F)cc3Cl)[nH]c(=O)c12,3.11% (inactive),6.43,,

SMILES,"lipid storage change, negative = inhibition",cell number change [%],Potency,outcome
O=C(O)CC1C(=O)NCCN1CCCc1ccccc1 (stereo not given),,,,inactive
COc1ccc(-c2nc(C(=O)NCC3CCCO3)cc3c2[nH]c2ccccc23)cc1 (stereo not given),-81.9% (inactive),-11.3,,
C=CCN1CC(=O)N2C(C)c3[nH]c4ccccc4c3C[C@H]2C1=O (stereo not given in full),8.32% (inactive),1.11,,
Cc1ccc2nc3c(cc(C(=O)NCc4ccco4)c(=N)n3Cc3ccco3)c(=O)n2c1,-7.54% (inactive),-5.34,,
CCOC(=O)C(NC(=O)N1CCCCC1)(c1ccccc1)C(F)(F)F (stereo not given),-12.7% (inactive),-0.413,,
CCN=C1S/C(=C/c2ccc(-c3ccc(Cl)cc3C(=O)O)o2)C(=O)N1CC,-0.481% (inactive),,,
O=C(Nc1nncs1)c1ccccc1Br,,9.55,32.6 µM (active),
C=CCNC(=O)c1ccc(Sc2ccc(C)cc2)c([N+](=O)[O-])c1,-20% (inactive),-8.5,,
Cc1c(C(=O)N(CCC#N)c2ccccc2)sc2nc3n(c(=O)c12)CCCC3,-10.6% (inactive),7.46,,
O=C(CSc1nc2ccccc2s1)Nc1ccc(Cl)c(C(=O)O)c1,2.06% (inactive),18.4,,
COc1ccc(-c2nnc(SCC(=O)O)n2Cc2ccccc2)cc1,-23% (inactive),16.6,,
CCOC(=O)C1=C(CS(=O)(=O)c2ccccc2)NC(=O)NC1c1cccc(OC)c1 (stereo not given),,15.2,,inactive
COc1ccc(OC(=O)NCCc2ccccc2)cc1,6.1% (inactive),,,
COc1ccc(C(=O)OC(C(=O)c2ccccc2)c2ccccc2)cc1 (stereo not given),-14.1% (inactive),-12.3,,
COc1ccccc1N1CCN(C(=O)C(=O)c2cn(CC(=O)N3CCCC3)c3ccccc23)CC1,-17.6% (inactive),-2.59,,
O=S(=O)(Nc1cccc(Cl)c1)c1ccc(-n2cccn2)cc1,,,,inactive
CCc1ccc(CNC(=O)CCCn2c(=O)c3cccn3c3cccnc32)cc1,,,,inactive
CCC(Sc1nc2ccc(C)cc2[nH]1)C(=O)O (stereo not given),,14.5,14.6 µM (active),
Fc1ccc(-n2ncc3c(SCc4cccnc4)ncnc32)cc1,,-12.6,23.1 µM (active),
Cc1cc(NS(=O)(=O)c2ccc(NC(=O)CSc3nc4ncccc4[nH]3)cc2)nc(C)n1,-7.33% (inactive),-9.17,,
CCCN1CN(Cc2ccccc2)CC2=C1CC(C)(C)CC2=O,-10.6% (inactive),-2.17,,
CC(C)C(=O)N1CCN(c2ccccc2NC(=O)c2ccc([N+](=O)[O-])o2)CC1,-43.4% (inactive),-10.5,,
COc1ccccc1OCC(=O)Nc1cc(NC(=O)COc2ccccc2OC)cc(C(=O)O)c1,,-10.7,,inactive
COc1ccc2c(c1OC)C(=O)N1C2SC[C@H]1C(=O)NC1CC1 (stereo not given in full),-17.9% (inactive),-0.291,,

SMILES,"lipid storage change, negative = inhibition",cell number change [%],Potency,outcome
CCOC(=O)CNC(=O)C(Cc1ccccc1)NC(=O)OCc1ccccc1 (stereo not given) (Cbz-[ξF]-Gly-OEt),-13.8% (inactive),,,
CNC(=O)NNC(=O)c1onc(-c2c(Cl)cccc2Cl)c1C(=O)OC,4.68% (inactive),19.9,,
CSc1ccccc1NC(=O)CN(c1cc(C)cc(C)c1)S(C)(=O)=O,,,,inactive
O=C1CCCC(O)=C1N=Nc1c(Cl)cc(Cl)cc1Cl,17.9% (inactive),2.67,,
COc1ccc2c(c1)c(CC(=O)OC(C)C(=O)N(C)C)c(C)n2C(=O)c1ccc(Cl)cc1 (stereo not given),,-15.8,1.46 µM (active),
O=C(O)CCN1C(=O)S/C(=C\c2cccnc2)C1=O,-6.97% (inactive),3.35,,
Cc1ccc(NC(=O)CCSCCC(=O)Nc2ccc(C)c(C)c2)cc1C,1.97% (inactive),-13.5,,
CCOC(=O)N1CCN(C(=O)C2CCN(c3nnc(-n4cccc4)s3)CC2)CC1,-7.26% (inactive),29.4,,
O=C(Cc1ccccc1Cl)NCCCn1ccnc1,-1.3% (inactive),-1.19,,
N#C/C(=C\c1cccnc1)C(=O)Nc1ccccc1,16% (inactive),-2.7,,
Cc1cccc(N2CCN(S(=O)(=O)c3c(C)noc3/C=C/N(C)C)CC2)c1C,-15.8% (inactive),12.9,,
Cc1ccccc1OC(=O)CCC(=O)OCCCC(F)(F)C(F)(F)F,,10.2,29.1 µM (active),
Cc1cccc(C(=O)Nc2c3c(nn2C(C)(C)C)CS(=O)(=O)C3)c1,,,,inactive
O=S(=O)(c1cccs1)N1CCC(Cc2ccccc2)CC1,,-12,,inactive
COc1ccc(OC(=O)/C=C/c2ccc([N+](=O)[O-])cc2)cc1,-3.13% (inactive),3.89,,
CCOc1ccc2c(c1)C(C)=CC(C)(C)N2S(=O)(=O)c1ccc(C)cc1,,-19.8,,inactive
Cc1ccsc1C(=O)OCC(=O)NC1CCCC1,,-11,0.517 µM (active),
CN(C)S(=O)(=O)c1ccc2c(c1)Cc1cc(S(=O)(=O)N(C)C)ccc1-2,-3.2% (inactive),7.91,,
Nc1c(C(=O)NCCc2ccccc2)nnn1Cc1ccc(Cl)cc1,8.7% (inactive),-16.5,,
Cc1cc2nnc(SCC(=O)Nc3cccc(S(=O)(=O)N4CCOCC4)c3)n2c2ccccc12,2.35% (inactive),5.18,,
COc1cccc(NC(=S)N2CCN(C)CC2)c1,-6.39% (inactive),-7.43,,
COc1ccc(-c2cc(-c3ccccc3)nc(SCC(=O)Nc3nccs3)c2C#N)cc1,11.7% (inactive),6.74,,
COc1ccc(NS(=O)(=O)c2cccc(C(=O)N3CCN(Cc4cc(OC)ccc4OC)CC3)c2)cc1,-13.2% (inactive),1.47,,
